Pf Dd2 growth = Plasmodium falciparum Dd2 growth inhibition; P. falciparum Dd2 growth, SYBR Green, 72 h; 120,000 tested, 4.3% active; Potency, µM (titrated, usually from 28.9 µM), actives largely listed as inhibitors; active = well fitted inhibition curve with a large enough effect; note: nearly all actives have a fitted effect of over 65% in size
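Infected erythrocytes (Dd2, 0.3% parasitemia, 2.5% hematocrit final) are added to compound in RPMI-1640/Albumax II medium, grown 72 h at 37C in low oxygen, then lysed with saponin/Triton-X containing SYBR Green and read by fluorescence.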
A number is an active result; i = inactive; [ ] = remark or other dose. The full list was thinned out, with hits kept by preference.

SMILES | Pf Dd2 growth
CC(C)NC(=O)C1CCc2nnc(CNC(=O)C3CC3)n21 (stereo unspecified) | i
CN(C)c1ccc(CN2C[C@H](O)C[C@H]2c2nc(-c3ccncc3)no2)cc1 | i
Cn1nccc1CN1CCCC2(CNc3ccccc3[S+](=O)([O-])N2)C1 (stereo unspecified) | i
Cc1cccc(C(=O)NC2CCN(c3cc(-c4ccc(F)cc4)[nH]n3)C2)c1 (stereo unspecified) | 10µM
COC[C@@H]1CN(S(C)(=O)=O)C[C@H]1C(=O)N(C)C | i
Cc1cccc(CN2CCc3nc(N4CCN(c5ccccn5)CC4)ncc3C2)c1 | i
CN1CCc2nc(N3CCc4ccccc4C3)[nH]c(=O)c2CC1 | i[5.79 µM]
CCCCNC(=O)C1CCN(C(=O)c2ncn3c2COC(c2ccccc2)C3)CC1 (stereo unspecified) | i
O=C(Cn1ccn2nc(-c3ccccc3)c(CO)c2c1=O)Nc1cc(F)cc(F)c1 | i
c1ccc(CNc2nc3ccccc3c3nc(-c4ccccc4)nn23)cc1 | 8.91µM
c1ccc(-c2cnc3n[nH]c(-c4ccc5c(c4)OCO5)c3n2)cc1 | i
CCOc1ccccc1-c1nc(-c2nnn3c2COC(c2ccc(OC)cc2)C3)no1 (stereo unspecified) | i
CC(C)c1nc2c(c(-c3ccc(O)cc3)n1)CN(C(=O)N(C)C)CC2 | i
Cc1nc([C@H]2CCN(Cc3cccc(OC(F)(F)F)c3)C[C@H]2NC(=O)C2CC2)n[nH]1 | i
Cc1cc(C)cc(Oc2nc3c(C)cccn3c(=O)c2/C=C(\C#N)c2nc3ccccc3s2)c1 | 0.891µM
CCOC(=O)c1nc(Nc2cccc(C)c2)c2ccccc2n1 | i
CN(C1CCc2nn(C)c(=O)n2CC1)S(=O)(=O)c1cccc2cccnc12 (stereo unspecified) | i
CCOc1ccccc1NC(=O)C1CN(S(=O)(=O)C2CC2)CC12CCCCC2 (stereo unspecified) | i
CCc1noc([C@@H]2CC(F)(F)CN2C(=O)c2ccncc2F)n1 | i
CCN(C(=O)c1cc2c(=O)oc3ccc(C)cc3c2s1)c1cc(OC)ccc1OC | i
O=C(Nc1ccc2ncnc(N3CCCCC3)c2c1)c1c(F)cccc1Cl | i
CC(C)S(=O)(=O)c1oc(-c2cccs2)nc1S(=O)(=O)c1ccc(F)cc1 | 10µM
O=C(c1ccnc2ccccc12)N1CCC2(CC1)Nc1ccccc1NC2=O | i
O=C(Cn1c(=O)oc2ccccc21)N1CCC2(CC1)CC(N1CCCCC1)CCO2 (stereo unspecified) | i
Cc1nc(N2CCCC2)ncc1C(=O)NCc1cccc(Cl)c1 | i
SMILES | Pf Dd2 growth
O=C(c1cnccn1)N1CCC(c2nc(-c3ccncc3)no2)C1 (stereo unspecified) | i
CSc1nc(Nc2ccc(C)cc2C)cc(-c2ccccc2)n1 | i
CCOC(=O)N1CCc2c(sc3c2c(=O)n(-c2ccc(CC)cc2)c(=O)n3Cc2cccc(OC)c2)C1 | i
COc1ccc(S(=O)(=O)c2c(Nc3ccccc3F)sc(C(=O)c3cccc(OC)c3)c2N)cc1 | 11µM
COCCOc1cc(C)c2c(c1C)C[C@H]([C@H](C)C(=O)NC1CCCC1)CC2 | i
O=C(c1ccccc1F)N1CCn2c(nnc2C2CCNCC2)C1 | i
COc1ccc(CNCCN2CCCC2)cc1 | i
OCc1ccc(CN(Cc2ccc(CO)o2)C2(Cc3cc(-c4ccccc4)on3)COC2)o1 | i
COc1cccc(C(=O)N2CCCC3(C2)Nc2cccnc2NC3=NCc2ccccc2)c1 (stereo unspecified) | i[5.79 µM]
CCCCC(=O)OC1=C(C(=O)c2ccccc2)N(CC)S(=O)(=O)c2ccccc21 | i
NC1(Cc2cc(C(=O)N3CCCCC3)on2)COC1 | i
Cn1c(CN2CCOC[C@H]2c2ncc(-c3ccc(Cl)cc3)[nH]2)nc2ccccc21 | 10µM
O=C1CCN(S(=O)(=O)c2cccs2)CCCC(c2nc(-c3cccnc3)no2)CCN1 (stereo unspecified) | i
CCc1ccc2oc(-c3cccc(NC(=O)COc4ccccc4Cl)c3)nc2c1 | i
O=C(C1CCOCC1)N1CCC(Oc2cccc(F)c2)C1 (stereo unspecified) | i
COc1cc(CN2CCc3nc(N4CCN(c5ncccn5)CC4)ncc3C2)cc(OC)c1OC | 7.9µM
CCN1CCC(N2CCCC(N3CCN(c4ccccc4OC)CC3)C2)CC1 (stereo unspecified) | i
O=C1NC2(CCN(Cc3ccc(OC(F)(F)F)cc3)CC2)COc2ccccc21 | 2.2µM
CC(C)(C)C(=O)N1CCCC(c2nn(-c3ccccc3)c(=O)[nH]2)C1 (stereo unspecified) | i
COCC(=O)N[C@@H]1CN(C(=O)C2(c3ccccc3)CC2)CC[C@@H]1c1nc(C)no1 | i[5.79 µM]
Cn1cnc(S(=O)(=O)N2CCC(Oc3ccc(-c4noc(C5CC5)n4)cc3)C2)c1 (stereo unspecified) | i[5.79 µM]
COc1ccc2c(c1)OCC(C(=O)N(C)Cc1nccn1Cc1ccccc1)C2 (stereo unspecified) | i
CCOc1cccc(C2c3c(oc4ccc(F)cc4c3=O)C(=O)N2CCc2ccc(OC)cc2)c1 (stereo unspecified) | i
Cc1noc(C)c1C(=O)N1CC(c2nc(CCc3ccccc3)no2)C1 | i
CCS(=O)(=O)N1CCC(c2noc(COCC3CC3)n2)CC1 | i
SMILES | Pf Dd2 growth
COCCNc1ncnc2c1c(-c1ccccc1)cn2-c1cccc(Cl)c1 | i
Cc1ccc(C(=O)N2CCCCCCNC(=O)[C@@H]3C[C@@H](C(=O)N4CCc5ccccc5C4)C[C@@H]32)s1 | 7.94µM
CC1CCC(NC(=O)c2ccc3c(c2)N(Cc2cccc(Cl)c2)C(=O)c2ccccc2S3(=O)=O)CC1 (stereo unspecified) | 11.2µM
Cc1ccc(CN(Cc2ccco2)C(=O)COc2ccc(Cl)cc2Cl)cc1 | i
COCC1CN(C(C)=O)CC12CCN(C(=O)CCCc1ccccc1)CC2 (stereo unspecified) | i
CCc1ccc(S(=O)(=O)N2[C@@H]3CC[C@H]2CC(NC(=O)c2ccc(F)cc2)C3)cc1 (stereo partly specified) | i
O=C(c1cnn2cc(CCO)cnc12)N1CCc2c(nc[nH]c2=O)C1 | i
COc1ccc(Cn2c(CCC(=O)Nc3cc(C)cc(C)c3)nc3cccnc32)cc1 | i
COc1cccc(C(=O)N2CCC3(C2)C(=O)N(CCc2ccccc2)c2ccccc23)c1 (stereo unspecified) | 7.9µM
OCC1(CN2CCCC2)CCN(Cc2cc(F)cc(F)c2)CC1 | i
C[C@]1(O)CCN(C(=O)c2cn(C3CCC(N)CC3)nn2)C[C@@H]1O (stereo partly specified) | i
CC(=O)N1CCN(c2nc(-c3c(C)noc3C)cc3cc(CN(C)C)oc23)CC1 | 7.9µM
Cc1ccc(C)c(S(=O)(=O)N2C[C@@H](F)C[C@H]2C(=O)N2CCCCC2)c1 | i
CCCN1C(=O)c2[nH]nc(-c3cccc(OC)c3)c2C1c1ccccn1 (stereo unspecified) | i
COc1ccc(CNC(=O)C[C@@H]2c3nc(NC(=O)c4cccs4)sc3C[C@@H]3[C@](C)(CO)[C@H](O)CC[C@]32C)cc1 | 3.98µM
O=C(COc1ccc(Cl)cc1)Nc1sc2c(c1C(=O)Nc1cccc(Cl)c1)CCCC2 | i
CCCCN(C)CCCNC(=O)C1CCN(c2nc3ccc(CC)cc3s2)CC1 | 11µM

Screening results as filed in PubChem BioAssay.
